Measured values: the supplement of paper PMC12494721
Where a name gives a salt, the structure may show the parent alone.

The molecules below were run on Ruminococcus gnavus DSM 108212 (assay: growth (OD595) fold change vs plate DMSO controls (fold change (ratio)); higher = more growth). Settings: incubation time: 27 h, anaerobic, 37 °C.
How it was run: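 Growth is the fold change relative to the median of plate DMSO controls. Readings came from anaerobic mGAM cultures in 96-well plates grown for 27 h at 37 °C and read at 595 nm. They were blank-subtracted, corrected for compound background with 20 µM compound solutions in water, and converted to OD with a calibration factor of 5. Values are means of 2 biological replicates, and fold changes above 1.5 were set to NA.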

Compared with `CN1CCCN=C1/C=C/c1cccc(O)c1` [Oxantel pamoate] (20 µM), `COC(=O)[C@H](c1ccccc1Cl)N1CCc2sccc2C1` [Clopidogrel] (20 µM) is higher in growth: 0.853 for the first, 0.969 for the second.

Compared with `CCCCCCCCCCCCCCCCCCCCCC(=O)Nc1ccn([C@@H]2O[C@H](CO)[C@@H](O)[C@@H]2O)c(=O)n1` [Enocitabine] (20 µM), `CCCCS(=O)(=O)N[C@@H](Cc1ccc(OCCCCC2CCNCC2)cc1)C(=O)O` [Tirofiban hydrochloride] (20 µM) is higher in growth: 0.975 for the first, 1.11 for the second.

Compared with `CN(C)CCCN1c2ccccc2[S+]([O-])c2ccc(Cl)cc21` (centres undefined) [Chlorpromazine Sulfoxide] (20 µM), `CN(C)CCN(Cc1ccc(Cl)cc1)c1ccccn1` [Chloropyramine hydrochloride] (20 µM) is lower in growth: 1.03 for the first, 0.771 for the second.

Going from `CCN(CC)CCOC(=O)C1(c2ccc([N+](=O)[O-])cc2)CCCC1` [Nitrocaramiphen hydrochloride] (20 µM) to `CCCCNc1ccc(C(=O)OCCN(C)C)cc1` [Tetracaine hydrochloride] (20 µM), the growth falls from 1.02 to 0.907.

First: COc1ccc(CC2c3cc(OC)c(OC)cc3CC[N+]2(C)CCC(=O)OCCCCCOC(=O)CC[N+]2(C)CCc3cc(OC)c(OC)cc3C2Cc2ccc(OC)c(OC)c2)cc1OC (centres undefined) [Atracurium besylate] (20 µM)
Second: COC(=O)C1=C(C)NC(C)=C(C(=O)O[C@H]2CCN(Cc3ccccc3)C2)[C@H]1c1cccc([N+](=O)[O-])c1 [Barnidipine Hydrochloride] (20 µM)
The growth of the first is higher: 1.13 for the first, 1.06 for the second.

First: O=C(O)C[C@H](O)C[C@H](O)/C=C/c1c(C2CC2)nc2ccccc2c1-c1ccc(F)cc1 [Pitavastatin calcium] (20 µM)
Second: CC(C(=O)O)c1ccc(N2Cc3ccccc3C2=O)cc1 (centres undefined) [Indoprofen] (20 µM)
The growth of the first is higher: 1.12 for the first, 1.01 for the second.

Going from `CC(Cc1cccc(C(F)(F)F)c1)NCCOC(=O)c1ccccc1` (centres undefined) [Benfluorex] (20 µM) to `CC[N+](CC)(CC(=O)Nc1c(C)cccc1C)Cc1ccccc1` [Denatonium benzoate] (20 µM), the growth rises from 0.795 to 1.02.

Compared with `S=c1[nH]cnc2nc[nH]c12` [Mercaptopurine] (20 µM), `Cc1cn[nH]c1` [Fomepizole] (20 µM) is higher in growth: 0.869 for the first, 1.15 for the second.

First: C[C@@H](O[C@H]1OCCN(Cc2n[nH]c(=O)[nH]2)[C@H]1c1ccc(F)cc1)c1cc(C(F)(F)F)cc(C(F)(F)F)c1 [Aprepitant] (20 µM)
Second: COc1ccc2cc([C@H](C)C(=O)O)ccc2c1 [(S)-Naproxen] (20 µM)
The growth of the first is higher: 1.2 for the first, 1.08 for the second.

First: Cc1nnc(NS(=O)(=O)c2ccc(N)cc2)s1 [Sulfamethizole] (20 µM)
Second: O=C(O)CCC(=O)Nc1ccc(S(=O)(=O)Nc2nccs2)cc1 [Succinylsulfathiazole] (20 µM)
The growth of the first is lower: 1.12 for the first, 1.13 for the second.

First: O=C(Cn1c(=O)sc2ccc(Cl)cc21)N1CCN(CCO)CC1 [Tiaramide Hydrochloride] (20 µM)
Second: O=C1[C@H]2CCCC[C@H]2C(=O)N1CCCCN1CCN(c2nsc3ccccc23)CC1 [Perospirone hydrochloride] (20 µM)
The growth of the first is lower: 0.982 for the first, 1.32 for the second.

Compared with `Clc1ccc(COC(Cn2ccnc2)c2ccc(Cl)cc2Cl)c(Cl)c1` (centres undefined) [Miconazole] (20 µM), `CC(C)N1CCN(c2ccc(OCC3COC(Cn4cncn4)(c4ccc(Cl)cc4Cl)O3)cc2)CC1` (centres undefined) [Terconazole] (20 µM) is higher in growth: 0.232 for the first, 1 for the second.

Going from `CC[C@H]1OC(=O)[C@H](C)[C@@H](O[C@H]2C[C@@](C)(OC)[C@@H](O)[C@H](C)O2)[C@H](C)[C@@H](O[C@@H]2O[C@H](C)C[C@H](N(C)C)[C@H]2O)[C@](C)(OC)C[C@@H](C)C(=O)[C@H](C)[C@@H](O)[C@]1(C)O` [Clarithromycin] (20 µM) to `CCC(=O)OCC(=O)[C@@]1(OC(=O)CC)[C@H](C)C[C@H]2[C@H]3[C@H]([C@@H](O)C[C@@]21C)[C@@]1(C)C=CC(=O)C=C1C[C@H]3Cl` [Alclometasone dipropionate] (20 µM), the growth rises from 0.257 to 0.881.

First: CCCC(=O)OCOC(=O)C1=C(C)NC(C)=C(C(=O)OC)C1c1cccc(Cl)c1Cl (centres undefined) [Clevidipine] (20 µM)
Second: CN(C)[C@@H]1C(=O)C(C(N)=O)=C(O)[C@@]2(O)C(=O)C3=C(O)c4c(O)ccc(Cl)c4[C@@H](O)[C@H]3C[C@@H]12 [Demeclocycline hydrochloride] (20 µM)
The growth of the first is higher: 1.22 for the first, 0.802 for the second.

First: COc1cc(/C=C/C(=O)N2CCN(CC(=O)N3CCCC3)CC2)cc(OC)c1OC [Cinepazide maleate] (20 µM)
Second: C[N+]1(C)CCC(OC(=O)C(O)(c2ccccc2)C2CCCC2)C1 (centres undefined) [Glycopyrrolate bromide] (20 µM)
The growth of the first is higher: 1.02 for the first, 0.959 for the second.

First: COCCCOc1ccnc(C[S+]([O-])c2nc3ccccc3[nH]2)c1C (centres undefined) [Rabeprazole sodium salt] (20 µM)
Second: CN(C)CCC=C1c2ccccc2C=Cc2ccccc21 [Cyclobenzaprine hydrochloride] (20 µM)
The growth of the first is higher: 1.26 for the first, 0.869 for the second.

First: CC1=C(/C=C/C(C)=C/C=C/C(C)=C/C(=O)O)C(C)(C)CCC1 [Retinoic acid] (20 µM)
Second: CC[C@H](C)C(=O)O[C@H]1C[C@@H](C)C=C2C=C[C@H](C)[C@H](CC[C@@H]3C[C@@H](O)CC(=O)O3)[C@H]21 [Lovastatin] (20 µM)
The growth of the first is lower: 1.04 for the first, 1.16 for the second.

Compared with `C1CCC(C(CC2CCCCN2)C2CCCCC2)CC1` (centres undefined) [Perhexiline maleate] (20 µM), `CC(C)CN(C[C@@H](O)[C@H](Cc1ccccc1)NC(=O)O[C@H]1CCOC1)S(=O)(=O)c1ccc(N)cc1` [Amprenavir] (20 µM) is lower in growth: 0.952 for the first, 0.947 for the second.

First: COc1ccc(-c2cc(=O)c3c(O)cc(O[C@@H]4O[C@H](CO[C@@H]5O[C@@H](C)[C@H](O)[C@@H](O)[C@H]5O)[C@@H](O)[C@H](O)[C@H]4O)cc3o2)cc1O [Diosmin] (20 µM)
Second: COC(c1ccccc1)(c1ccccc1)[C@H](Oc1nc(C)cc(C)n1)C(=O)O [Ambrisentan] (20 µM)
The growth of the first is higher: 1.1 for the first, 1.04 for the second.

In the case of `C#CCN(C)CCCOc1ccc(Cl)cc1Cl` [Clorgyline hydrochloride] (20 µM), the growth is reported as 0.97.
